± gives the standard deviation.

Holding throughout (assay): peptide microarray binding signal (635 nm), min-max normalized on array (fraction of array maximum); higher = stronger binding
Test [1] addresses T1, HaloTag-ATRX ADD domain (163-292).
T1 chain: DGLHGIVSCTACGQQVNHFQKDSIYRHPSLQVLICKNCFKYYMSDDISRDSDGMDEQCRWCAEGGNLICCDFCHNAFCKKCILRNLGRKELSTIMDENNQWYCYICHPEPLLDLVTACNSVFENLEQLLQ
In short, it runs like this: (§1)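 Histone 13-mer peptide–cellulose conjugates were printed in triplicate on nitrocellulose with a Cy3 tracer, then blocked overnight at 4°C. Arrays were probed for 1 h at 4°C with biotin-labelled HaloTag reader fusions (10 nM to 1 μM) plus streptavidin-Alexa Fluor 647, or with rabbit histone antibodies (1:10,000 to 1:2,000) plus anti-rabbit Alexa 647. An Axon GenePix 4000B scanned 635 nm for signal and 532 nm for misprints. Binding signal is the triplicate-spot mean intensity, min-max scaled per library.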

Test [2] deals with HaloTag-ING2 PHD (mouse Ing2 200-280). In short, it runs like this:
as §1

Test [3] concerns the target anti-H3K4me3 antibody ab8580. In short, it runs like this: as §1
Test [4] has as its target anti-H3K9me3 antibody ab8898. In short, it runs like this: as §1
Where [5] appears, read: peptide region: H3 73-85, peptide modifications: H3K79me1, binder concentration: 1:2,000 dilution.
The mark [6] stands for this setting: peptide region: H3 73-85, peptide modifications: H3K79me1, binder concentration: 1:10,000 dilution.
Setting [7] is: peptide region: H3 112-124, peptide modifications: H3K115ac H3R116me1, binder concentration: 1:2,000 dilution.
The mark [8] stands for this setting: peptide region: H3 112-124, peptide modifications: H3K115ac H3R116me1, binder concentration: 1:10,000 dilution.
Setting [9] is: peptide region: H3 50-62, peptide modifications: H3T58ph, binder concentration: 1:2,000 dilution.
[10] abbreviates: peptide region: H3 50-62, peptide modifications: H3T58ph, binder concentration: 1:10,000 dilution.
[11] abbreviates: peptide region: H3 73-85, peptide modifications: H3K79me1 H3T80ph, binder concentration: 1:2,000 dilution.
[12] abbreviates: peptide region: H3 73-85, peptide modifications: H3K79me1 H3T80ph, binder concentration: 1:10,000 dilution.
The mark [13] stands for this setting: peptide region: H3 112-124, peptide modifications: H3K115ac H3R116cit, binder concentration: 1:2,000 dilution.
Where [14] appears, read: peptide region: H3 112-124, peptide modifications: H3K115ac H3R116cit, binder concentration: 1:10,000 dilution.

As for EIAQDFKTDLRFQ [H3 73-85 E I A Q D F Kme T D L R F Q], the “peptide microarray binding signal” value was 0.00649 ± 0.00015 in test [1] (peptide region: H3 73-85, peptide modifications: H3K79me1, binder concentration: 50 nM); 0.02 ± 0.0022 in test [1] (peptide region: H3 73-85, peptide modifications: H3K79me1, binder concentration: 500 nM); 0.0116 ± 0.0014 in test [2] (peptide region: H3 73-85, peptide modifications: H3K79me1, binder concentration: 10 nM); 0.00475 ± 0.00052 in test [2] (peptide region: H3 73-85, peptide modifications: H3K79me1, binder concentration: 100 nM); 0.00198 ± 0.00026 in test [3] (setting [5]); 0.00234 ± 9.2e-05 in test [3] (setting [6]). The “peptide microarray binding signal” value in test [4] (setting [5]) was found to be 0.0079 ± 0.00033; in test [4] (setting [6]), 0.00357 ± 0.00023.

In the case of IHAKRVTIMPKDI [H3 112-124 I H A Kac Rme V T I M P K D I], the “peptide microarray binding signal” value in test [1] (peptide region: H3 112-124, peptide modifications: H3K115ac H3R116me1, binder concentration: 50 nM) was 0.0108 ± 0.00025; in test [1] (peptide region: H3 112-124, peptide modifications: H3K115ac H3R116me1, binder concentration: 500 nM), 0.0193 ± 0.00083; in test [2] (peptide region: H3 112-124, peptide modifications: H3K115ac H3R116me1, binder concentration: 10 nM), 0.0322 ± 0.0019; in test [2] (peptide region: H3 112-124, peptide modifications: H3K115ac H3R116me1, binder concentration: 100 nM) it was 0.0449 ± 0.0042; in test [3] (setting [7]), 0.00519 ± 0.0005; in test [3] (setting [8]) it was 0.00542 ± 0.00027. The “peptide microarray binding signal” value in test [4] (setting [7]) was found to be 0.00293 ± 0.00034; in test [4] (setting [8]) it was 0.00254 ± 3.9e-05.

For EIRRYQKSTELLI [H3 50-62 E I R R Y Q K S Tph E L L I], the “peptide microarray binding signal” value amounted to 0.000784 ± 1.1e-05 in test [1] (peptide region: H3 50-62, peptide modifications: H3T58ph, binder concentration: 50 nM); 0.00119 ± 3e-05 in test [1] (peptide region: H3 50-62, peptide modifications: H3T58ph, binder concentration: 500 nM); 0.00209 ± 3.2e-05 in test [2] (peptide region: H3 50-62, peptide modifications: H3T58ph, binder concentration: 10 nM); 0.000425 ± 4.9e-06 in test [2] (peptide region: H3 50-62, peptide modifications: H3T58ph, binder concentration: 100 nM); 0.000151 ± 3.3e-06 in test [3] (setting [9]); 0.000114 ± 1.3e-06 in test [3] (setting [10]). Also, the “peptide microarray binding signal” value in test [4] (setting [9]) amounted to 0.0006041 ± 5.5e-06; in test [4] (setting [10]), 0.000519 ± 5.6e-06.

In the case of EIAQDFKTDLRFQ [H3 73-85 E I A Q D F Kme Tph D L R F Q], the “peptide microarray binding signal” value came to 0.001034 ± 5.2e-06 in test [1] (peptide region: H3 73-85, peptide modifications: H3K79me1 H3T80ph, binder concentration: 50 nM); 0.00181 ± 3.2e-05 in test [1] (peptide region: H3 73-85, peptide modifications: H3K79me1 H3T80ph, binder concentration: 500 nM); 0.00281 ± 8.7e-05 in test [2] (peptide region: H3 73-85, peptide modifications: H3K79me1 H3T80ph, binder concentration: 10 nM); 0.00135 ± 7.3e-05 in test [2] (peptide region: H3 73-85, peptide modifications: H3K79me1 H3T80ph, binder concentration: 100 nM); 0.000283 in test [3] (setting [11]); 0.000342 ± 3.8e-06 in test [3] (setting [12]). The “peptide microarray binding signal” value in test [4] (setting [11]) was 0.000921 ± 0.00013; in test [4] (setting [12]) it was 0.000634.

As to IHAKRVTIMPKDI [H3 112-124 I H A Kac Rcit V T I M P K D I], the “peptide microarray binding signal” value was 0.00668 ± 0.00021 in test [1] (peptide region: H3 112-124, peptide modifications: H3K115ac H3R116cit, binder concentration: 50 nM); 0.0105 ± 0.00017 in test [1] (peptide region: H3 112-124, peptide modifications: H3K115ac H3R116cit, binder concentration: 500 nM); 0.0109 ± 0.00031 in test [2] (peptide region: H3 112-124, peptide modifications: H3K115ac H3R116cit, binder concentration: 10 nM); 0.016 ± 0.00067 in test [2] (peptide region: H3 112-124, peptide modifications: H3K115ac H3R116cit, binder concentration: 100 nM); 0.00179 ± 5.5e-05 in test [3] (setting [13]); 0.00211 ± 3.4e-05 in test [3] (setting [14]). Besides, the “peptide microarray binding signal” value in test [4] (setting [13]) turned out to be 0.00154 ± 1.8e-05; in test [4] (setting [14]), 0.00127 ± 1.3e-05.

For the origin of these results see the supplement of paper PMC4022240.
